# Source: article PMC5540273 (PLoS ONE, 2017)
# Tests used:
# Conditions in all cases: concentration: 1 μM, replicates: in singlicate; n = 1
# [1] = tested on: MAP3K4
# [2] = tested on: MAP4K2
# [3] = tested on: MAP4K3
# [4] = tested on: MAP4K4
# [5] = tested on: MAP4K5
# [6] = tested on: MAPKAPK2
# [7] = tested on: MAPKAPK5
# [8] = tested on: MARK1
# [9] = tested on: MARK2
# [10] = tested on: MARK3
# [11] = tested on: MARK4
# [12] = tested on: MAST1
# [13] = tested on: T1, MEK1
# T1 construct: gene MAP2K1
# [14] = tested on: T2, MEK2
# T2 construct: gene MAP2K2
# [15] = tested on: T3, MEK3
# T3 construct: gene MAP2K3
# [16] = tested on: T4, MEK4
# T4 construct: gene MAP2K4
# [17] = tested on: T5, MEK5
# T5 construct: gene MAP2K5
# [18] = tested on: T6, MEK6
# T6 construct: gene MAP2K6
# [19] = tested on: MELK
# [20] = tested on: MERTK
# 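Also: KINOMEscan kinase panel screen.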
Structure (SMILES),%Inh [1] [%],%Inh [2] [%],%Inh [3] [%],%Inh [4] [%],%Inh [5] [%],%Inh [6] [%],%Inh [7] [%],%Inh [8] [%],%Inh [9] [%],%Inh [10] [%],%Inh [11] [%],%Inh [12] [%],%Inh [13] [%],%Inh [14] [%],%Inh [15] [%],%Inh [16] [%],%Inh [17] [%],%Inh [18] [%],%Inh [19] [%],%Inh [20] [%]
Nc1n[nH]c2ncc(-c3ccccc3)cc12 [SB-517081],3,0,0,0,0,19,0,0,0,0,0,0,0,1,0,0,85,4,0,0
COc1cccc(C2=C(N(C)c3ccccc3)C(=O)NC2=O)c1 [SB-334865],12,0,0,0,0,17,0,0,0,0,1,0,0,0,0,4,6,0,0,18
FC(F)(F)c1ccc(-c2ncn(CCCN3CCOCC3)c2-c2ccncc2)cc1 [SB-217780],7,0,0,0,0,12,22,9,0,3,20,23,0,0,27,3,33,0,2,0
COc1ccc(-c2cc3c(C)nc(N)nc3n([C@H]3CC[C@H](OCCO)CC3)c2=O)cn1,4,0,30,0,0,0,0,0,1,0,0,0,0,0,5,0,0,16,19,0
OCCCNc1nccc(-c2c(-c3cccc(C(F)(F)F)c3)nn3cc(C(F)(F)F)ccc23)n1 [GW630813],4,0,0,6,2,7,0,0,0,0,0,0,0,0,0,0,7,0,0,12
COc1cccc(C2=C(Nc3cccc(C(=O)O)c3)C(=O)NC2=O)c1 [SB-390770],20,0,11,12,15,6,0,15,0,0,23,35,0,10,0,16,4,0,21,3
CCn1c(-c2ccoc2)nc2cnccc21 [SB-733887],0,0,0,11,5,16,0,0,0,3,0,9,18,0,5,14,38,0,22,5
CCC(=O)c1c(-c2ccccc2)c2cc(Cl)ccc2c(=O)n1Cc1cc(S(C)(=O)=O)n(CC(N)=O)n1,0,0,0,0,0,0,0,0,0,6,5,0,1,40,0,0,15,0,0,0
Cc1nn2c(=O)cc(N3CCOCC3)nc2n1Cc1cccc(Cl)c1Cl [GSK2342769],7,0,0,0,0,15,0,0,0,0,0,2,0,0,0,31,0,0,8,10
CCS(=O)c1ccc(-c2coc3ccc(-c4nnc(C)o4)cc23)cc1 (centres unmarked),0,0,0,5,4,0,7,4,8,17,0,53,0,8,6,23,22,0,0,0
CCS(=O)(=O)c1ccc(OC)c(Nc2ncc(-c3ccc(F)cc3)o2)c1.Cl [GW591947],22,0,0,5,0,1,0,0,0,0,0,0,0,0,0,6,18,0,0,28
O=C(Nc1n[nH]c2nc(-c3ccccc3)c(Cl)cc12)C1CC1 [SB-734909],5,0,15,1,9,22,0,30,0,0,25,12,11,0,45,24,50,0,0,0
Cl.c1ccc(Cn2cnc3cc(Nc4ncnc5ccccc45)ccc32)cc1 [GW272142],0,0,0,0,0,15,0,0,0,0,0,0,0,0,0,8,56,0,13,10
Cn1c(=O)c(F)c(Nc2ccc(I)cc2F)c2c(=O)n(OC[C@H](O)CO)cnc21,27,0,0,0,5,0,0,0,0,7,33,37,99.6,99.1,0,0,0,0,13,5
CCC(=O)c1c(-c2ccccc2)c2cc(Cl)ccc2c(=O)n1Cc1ccc(C(=O)O)cc1,0,12,0,0,0,0,17,0,3,0,0,11,0,3,0,0,0,0,0,0
CCCNC(=O)Nc1ccc(Oc2ncnc3ccn(C)c23)cc1,6,7,0,0,0,7,0,6,6,0,9,0,0,0,0,10,61,14,7,13
O=C1NC(=O)C(c2ccccc2)=C1Nc1cccc(O)c1 [SB-390534],24,26,0,1,0,27,20,3,9,22,0,33,16,14,10,12,29,0,4,9
Cc1nc(N(C)[C@H]2CN(C(=O)CC#N)CC[C@H]2C)c2cc[nH]c2n1,12,1,0,0,0,0,10,9,0,0,12,0,2,4,10,0,0,0,0,24
CN(C)c1cc(-c2ccc3c(N)n[nH]c3c2)nc(N)n1 [GSK2219329],0,0,0,9,7,0,0,0,0,0,1,0,0,0,0,0,13,8,0,21
Cc1cccc(-c2nc(Nc3ccc4c(cnn4C)c3)c3ccccc3n2)n1 [GW876731],10,0,0,0,0,0,0,12,0,34,8,100,0,0,0,0,0,5,0,0
Nc1ncnc2c1ncn2-c1cccc(F)c1 [SKF-97560],16,38,0,0,0,0,39,0,0,0,0,19,34,31,43,22,31,0,22,24
Fc1cccc(CSc2nnc(-c3ccc4c(c3)CCO4)o2)c1,0,8,0,0,0,25,16,0,20,5,0,0,3,5,6,5,14,0,0,2

Structure (SMILES),%Inh [1] [%],%Inh [2] [%],%Inh [3] [%],%Inh [4] [%],%Inh [5] [%],%Inh [6] [%],%Inh [7] [%],%Inh [8] [%],%Inh [9] [%],%Inh [10] [%],%Inh [11] [%],%Inh [12] [%],%Inh [13] [%],%Inh [14] [%],%Inh [15] [%],%Inh [16] [%],%Inh [17] [%],%Inh [18] [%],%Inh [19] [%],%Inh [20] [%]
Nc1nc(N)c2nc(-c3ccccc3)[nH]c2n1 [SKF-12778],26,26,0,26,21,13,5,1,0,0,11,0,0,13,0,1,18,0,9,47
CCc1nc(-c2cccc(C)c2)c(-c2ccncc2)s1,0,0,0,17,0,0,0,0,11,0,0,0,2,48,23,0,34,0,0,0
Cc1ccc(Oc2ccc(Nc3ncnc4cc[nH]c34)cc2C)cn1,6,0,0,0,0,0,30,20,4,3,19,49,37,25,0,0,99.7,9,0,0
CC(C)(C)c1ccc(C(=O)Nc2cn3cc(-c4ccccc4)ccc3n2)cc1,7,0,33,5,0,12,0,0,19,0,0,0,0,45,25,0,75,0,0,0
COc1ccc(-c2cc3c(C)nc(N)nc3n([C@H]3CC[C@H](O)CC3)c2=O)cn1,0,0,3,0,0,0,0,0,0,0,0,0,0,0,0,0,0,0,3,0
O=C(Nc1n[nH]c2cc(-c3ccccc3F)ccc12)C1CC1 [SB-733371],29,16,0,43,18,0,10,0,29,0,0,52,0,14,16,0,48,0,0,0
Cc1ccc(-c2ccc3c(ccc4sc5c(c43)NC[C@@H](C)N=C5N(C)C)n2)cn1,0,0,0,0,0,0,0,0,5,0,0,0,0,0,0,0,0,2,0,0
COc1cc2ncn(-c3cc(OCc4ccncc4)c(C(N)=O)s3)c2cc1OC [GSK336313],0,0,0,0,3,5,0,0,0,0,0,0,3,4,0,8,88,44,0,0
COC(=O)c1c(-c2ccccc2)c2cc(Br)ccc2c(=O)n1Cc1ccc(S(C)(=O)=O)cc1,9,0,0,19,0,4,2,1,0,11,1,21,13,7,2,17,29,17,12,4
CCC(=O)c1c(-c2ccccc2)c2cc(Cl)ccc2c(=O)n1Cc1cc(C(=O)NC2CC2)n(C)n1,23,0,30,0,0,8,0,13,0,0,13,47,6,3,2,8,11,22,0,5
Cc1nnc(-c2ccc3ncn(-c4ccc(S(C)=O)cc4)c3c2)o1 (centres unmarked),16,100,0,0,0,11,0,0,0,2,0,0,2,22,15,8,0,13,13,1
Nc1nc(-c2ccccc2F)c(-c2ccnc3ccccc23)s1 [GW560459],1,0,0,11,0,9,0,0,0,4,0,0,0,0,0,40,50,5,0,0
O=C(NCCNc1ccnc(Nc2ccc(F)cc2)n1)Nc1ccc2c(c1)OCO2 [GSK1379882],24,0,0,0,0,0,0,0,0,0,0,4,9,19,4,10,9,8,8,0
COc1cc2ncn(-c3cc(OCc4ccncc4Br)c(C(N)=O)s3)c2cc1OC [GW854278],17,11,0,0,20,0,0,8,37,0,39,3,0,13,0,16,98.8,0,17,11
O=C(Nc1ccc2c(c1)OCO2)NC1CCN(c2ccnc(NCc3ccc(F)cc3)n2)CC1 [GSK1379859],0,0,0,3,0,13,0,8,0,0,20,0,0,0,6,0,8,0,100,26
O=C(NCc1cccs1)c1cc(C(=O)c2c(Cl)cccc2Cl)c[nH]1 [GW823670],0,0,0,0,3,0,0,0,0,50,0,0,4,25,1,0,7,5,26,0
COc1cc(OC)cc(-c2cc3cnc(N)nc3nc2NC(=O)NC(C)(C)C)c1,32,0,0,0,0,0,0,0,8,0,0,0,0,0,0,0,0,0,0,0
COC(=O)c1c(-c2ccccc2)c2cc(C)ccc2c(=O)n1Cc1ccccc1,2,0,0,0,0,24,0,0,17,0,0,0,0,0,0,0,0,10,0,0
CCc1ccc(-c2ccc3c(c2)-c2nn(C)cc2S(=O)(=O)N3C)cc1,1,0,0,19,22,0,0,24,0,0,16,0,53,18,17,0,27,0,0,0
COc1cc2ncn(-c3cc(OCc4ccc(S(C)(=O)=O)cc4)c(C(N)=O)s3)c2cc1OC [GW869979],0,26,0,0,0,0,31,0,10,0,0,5,30,25,28,6,81,0,8,0
C[C@@H]1CC[C@H](C(=O)NC2CCCCC2)CN1c1cc(-c2ccc3c(N)n[nH]c3c2)nc(N)n1 [GSK2291363],28,0,0,7,0,0,0,3,3,0,11,0,0,0,18,27,35,9,26,33
